Consider 39 targets from the supplement of paper PMC10849652.

Of roughly 8,800 targets only a part is listed; those with a hit were picked by preference. About 0.5% of all pairs of compound and target were hits. Values without a mark were called inactive.

Chain of UniProt P27824 (P27824 whole entry, looked up): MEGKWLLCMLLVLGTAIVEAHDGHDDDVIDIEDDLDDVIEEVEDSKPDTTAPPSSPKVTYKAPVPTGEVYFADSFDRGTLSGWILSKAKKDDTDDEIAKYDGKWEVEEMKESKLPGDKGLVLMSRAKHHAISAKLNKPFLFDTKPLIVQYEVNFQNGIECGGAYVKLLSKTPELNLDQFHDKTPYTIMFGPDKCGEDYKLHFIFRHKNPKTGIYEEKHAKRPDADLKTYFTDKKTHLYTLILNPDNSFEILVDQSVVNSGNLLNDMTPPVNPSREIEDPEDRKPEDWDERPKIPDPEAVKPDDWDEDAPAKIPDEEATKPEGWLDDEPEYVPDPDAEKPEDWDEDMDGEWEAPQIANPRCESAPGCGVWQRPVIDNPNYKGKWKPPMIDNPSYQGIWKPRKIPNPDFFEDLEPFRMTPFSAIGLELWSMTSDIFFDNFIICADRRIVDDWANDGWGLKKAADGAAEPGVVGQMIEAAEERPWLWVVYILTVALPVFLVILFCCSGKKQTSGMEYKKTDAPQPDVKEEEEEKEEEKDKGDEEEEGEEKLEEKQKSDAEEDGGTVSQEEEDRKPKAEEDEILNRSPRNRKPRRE
Chain of UniProt Q7L2Z9 (Q7L2Z9 whole entry, looked up): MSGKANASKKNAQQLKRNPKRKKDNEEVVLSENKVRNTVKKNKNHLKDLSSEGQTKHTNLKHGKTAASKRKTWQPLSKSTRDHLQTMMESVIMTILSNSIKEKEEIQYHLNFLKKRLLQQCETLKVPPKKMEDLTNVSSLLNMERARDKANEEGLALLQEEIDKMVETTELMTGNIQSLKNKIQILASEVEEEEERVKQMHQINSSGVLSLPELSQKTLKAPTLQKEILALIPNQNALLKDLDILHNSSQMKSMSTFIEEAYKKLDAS
Chain of UniProt Q14692 (Q14692 whole entry, looked up): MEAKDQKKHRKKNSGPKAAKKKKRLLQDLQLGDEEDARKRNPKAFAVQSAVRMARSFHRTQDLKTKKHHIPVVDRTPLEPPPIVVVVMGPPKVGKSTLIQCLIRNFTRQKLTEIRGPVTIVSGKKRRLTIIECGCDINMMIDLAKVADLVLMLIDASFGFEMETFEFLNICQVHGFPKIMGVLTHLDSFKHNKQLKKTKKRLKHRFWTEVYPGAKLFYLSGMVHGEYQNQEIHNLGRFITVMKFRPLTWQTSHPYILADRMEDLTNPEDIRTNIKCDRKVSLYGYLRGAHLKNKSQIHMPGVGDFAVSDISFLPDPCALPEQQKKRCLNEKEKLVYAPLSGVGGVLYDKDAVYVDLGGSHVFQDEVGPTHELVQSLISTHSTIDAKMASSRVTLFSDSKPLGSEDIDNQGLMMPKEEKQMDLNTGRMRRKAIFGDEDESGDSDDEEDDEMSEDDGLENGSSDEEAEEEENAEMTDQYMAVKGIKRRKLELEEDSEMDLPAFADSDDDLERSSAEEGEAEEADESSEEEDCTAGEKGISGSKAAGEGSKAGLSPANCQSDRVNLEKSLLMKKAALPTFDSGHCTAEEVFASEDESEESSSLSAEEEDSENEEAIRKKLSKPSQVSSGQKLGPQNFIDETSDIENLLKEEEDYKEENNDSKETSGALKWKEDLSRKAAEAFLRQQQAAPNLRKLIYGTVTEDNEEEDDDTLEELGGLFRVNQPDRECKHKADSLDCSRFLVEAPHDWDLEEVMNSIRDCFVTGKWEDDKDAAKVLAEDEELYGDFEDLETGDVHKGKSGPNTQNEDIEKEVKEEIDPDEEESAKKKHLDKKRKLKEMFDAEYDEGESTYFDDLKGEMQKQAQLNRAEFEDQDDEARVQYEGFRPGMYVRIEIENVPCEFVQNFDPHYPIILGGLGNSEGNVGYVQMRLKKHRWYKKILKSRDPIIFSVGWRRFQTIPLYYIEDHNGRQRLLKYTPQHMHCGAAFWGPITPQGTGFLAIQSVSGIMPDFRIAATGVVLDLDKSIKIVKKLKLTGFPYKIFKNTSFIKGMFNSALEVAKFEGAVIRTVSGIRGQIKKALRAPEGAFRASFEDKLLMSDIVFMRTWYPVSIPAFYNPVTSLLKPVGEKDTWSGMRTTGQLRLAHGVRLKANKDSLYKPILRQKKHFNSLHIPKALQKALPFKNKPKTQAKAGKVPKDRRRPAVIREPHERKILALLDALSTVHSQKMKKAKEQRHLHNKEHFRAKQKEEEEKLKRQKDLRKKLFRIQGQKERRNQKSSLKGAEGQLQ
Chain of UniProt Q9H257 (Q9H257 whole entry, looked up): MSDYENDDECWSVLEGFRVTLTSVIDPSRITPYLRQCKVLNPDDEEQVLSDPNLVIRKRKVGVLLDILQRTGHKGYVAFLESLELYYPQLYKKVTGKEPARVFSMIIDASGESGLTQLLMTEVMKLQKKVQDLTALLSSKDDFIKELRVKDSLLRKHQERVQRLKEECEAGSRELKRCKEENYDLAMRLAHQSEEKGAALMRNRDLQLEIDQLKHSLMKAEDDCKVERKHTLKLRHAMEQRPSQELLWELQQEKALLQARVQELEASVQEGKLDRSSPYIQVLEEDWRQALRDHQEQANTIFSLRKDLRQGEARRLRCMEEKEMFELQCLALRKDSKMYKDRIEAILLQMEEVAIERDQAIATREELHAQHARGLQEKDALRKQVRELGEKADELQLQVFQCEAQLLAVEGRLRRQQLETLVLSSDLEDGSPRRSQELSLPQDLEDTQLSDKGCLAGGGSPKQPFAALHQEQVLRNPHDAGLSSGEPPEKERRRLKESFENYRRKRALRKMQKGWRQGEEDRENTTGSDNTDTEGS
Chain of UniProt Q96SN8 (Q96SN8 whole entry, looked up): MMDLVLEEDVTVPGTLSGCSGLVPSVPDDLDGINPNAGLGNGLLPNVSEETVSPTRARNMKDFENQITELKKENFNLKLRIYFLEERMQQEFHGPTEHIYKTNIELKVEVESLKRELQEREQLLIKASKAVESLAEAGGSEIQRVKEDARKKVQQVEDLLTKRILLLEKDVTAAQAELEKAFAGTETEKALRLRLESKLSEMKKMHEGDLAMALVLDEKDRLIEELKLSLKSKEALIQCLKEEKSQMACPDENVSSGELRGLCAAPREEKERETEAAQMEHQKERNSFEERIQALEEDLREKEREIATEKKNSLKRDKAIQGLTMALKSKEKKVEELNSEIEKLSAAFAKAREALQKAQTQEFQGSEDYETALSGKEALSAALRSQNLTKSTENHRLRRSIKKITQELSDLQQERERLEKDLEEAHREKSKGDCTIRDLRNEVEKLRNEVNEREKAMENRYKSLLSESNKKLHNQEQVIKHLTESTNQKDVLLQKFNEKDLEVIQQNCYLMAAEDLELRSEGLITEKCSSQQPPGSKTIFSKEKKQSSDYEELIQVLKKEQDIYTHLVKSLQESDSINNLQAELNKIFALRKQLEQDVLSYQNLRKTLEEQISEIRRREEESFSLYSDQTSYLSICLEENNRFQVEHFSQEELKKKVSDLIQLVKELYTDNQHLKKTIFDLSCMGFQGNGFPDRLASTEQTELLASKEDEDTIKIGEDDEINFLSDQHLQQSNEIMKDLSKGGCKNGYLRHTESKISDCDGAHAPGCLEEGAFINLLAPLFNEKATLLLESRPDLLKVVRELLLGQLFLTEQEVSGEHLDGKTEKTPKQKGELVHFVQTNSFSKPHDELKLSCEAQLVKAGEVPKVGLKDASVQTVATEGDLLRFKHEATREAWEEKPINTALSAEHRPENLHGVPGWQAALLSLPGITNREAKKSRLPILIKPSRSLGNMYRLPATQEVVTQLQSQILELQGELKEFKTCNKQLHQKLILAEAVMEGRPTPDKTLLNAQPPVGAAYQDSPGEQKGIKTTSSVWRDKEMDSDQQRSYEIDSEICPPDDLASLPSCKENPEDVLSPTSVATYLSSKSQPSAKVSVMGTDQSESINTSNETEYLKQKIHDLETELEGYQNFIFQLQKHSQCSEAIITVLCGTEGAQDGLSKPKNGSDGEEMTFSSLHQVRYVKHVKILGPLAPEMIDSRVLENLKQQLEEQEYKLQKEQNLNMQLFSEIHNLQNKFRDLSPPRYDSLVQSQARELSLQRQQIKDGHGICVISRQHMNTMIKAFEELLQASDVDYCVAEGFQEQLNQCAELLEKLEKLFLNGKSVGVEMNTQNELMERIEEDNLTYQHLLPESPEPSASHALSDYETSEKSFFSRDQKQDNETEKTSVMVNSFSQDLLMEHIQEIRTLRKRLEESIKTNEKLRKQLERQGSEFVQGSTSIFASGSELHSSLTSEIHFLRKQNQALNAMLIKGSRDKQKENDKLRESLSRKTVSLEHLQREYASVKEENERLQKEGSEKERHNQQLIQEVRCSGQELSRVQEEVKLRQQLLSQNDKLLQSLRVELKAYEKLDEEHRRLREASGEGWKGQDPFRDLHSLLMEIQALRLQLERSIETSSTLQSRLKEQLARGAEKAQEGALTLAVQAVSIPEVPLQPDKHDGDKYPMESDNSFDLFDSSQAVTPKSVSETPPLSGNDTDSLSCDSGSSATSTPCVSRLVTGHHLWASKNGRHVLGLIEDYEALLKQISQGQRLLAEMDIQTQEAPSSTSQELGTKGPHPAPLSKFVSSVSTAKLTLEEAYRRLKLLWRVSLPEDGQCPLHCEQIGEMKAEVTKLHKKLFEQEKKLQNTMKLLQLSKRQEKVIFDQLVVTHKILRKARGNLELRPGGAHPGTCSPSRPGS
Chain of UniProt Q9H3Q1 (Q9H3Q1 whole entry, looked up): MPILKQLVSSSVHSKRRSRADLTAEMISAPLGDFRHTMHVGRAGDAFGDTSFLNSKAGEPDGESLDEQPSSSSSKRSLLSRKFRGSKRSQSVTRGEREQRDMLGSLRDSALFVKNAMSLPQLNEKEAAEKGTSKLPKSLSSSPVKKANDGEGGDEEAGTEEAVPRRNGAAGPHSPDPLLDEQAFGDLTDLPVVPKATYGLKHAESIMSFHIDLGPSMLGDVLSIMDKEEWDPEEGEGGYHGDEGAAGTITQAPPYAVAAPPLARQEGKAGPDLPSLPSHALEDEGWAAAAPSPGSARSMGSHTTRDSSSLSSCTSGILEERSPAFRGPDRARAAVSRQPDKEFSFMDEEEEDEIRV
Chain of UniProt Q9Y6H1 (Q9Y6H1 whole entry, looked up): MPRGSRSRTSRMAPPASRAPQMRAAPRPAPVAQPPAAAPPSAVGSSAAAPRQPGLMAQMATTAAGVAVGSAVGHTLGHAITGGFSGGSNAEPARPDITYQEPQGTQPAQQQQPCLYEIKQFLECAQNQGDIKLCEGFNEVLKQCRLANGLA

Compound in the assay: C[C@H](Nc1ncnc2nc[nH]c12)c1cc2cccc(Cl)c2c(=O)n1-c1ccccc1 [duvelisib]
Put plainly: log2 fold change, soluble protein after heating vs DMSO (PISA); higher = thermal stabilisation; K562 lysate, 10 uM; active = over 0.2 and 3.5 SD of the protein, either way, in both replicates (recomputed). The method, boiled down: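 Log-two fold change in thermal stability relative to solvent controls is reported from duplicates. For each sample, crude K562 extract from dounce-homogenised pellets in PBS pH 7.4 with 1 mM MgCl2, at 1 mg/mL protein, was treated with 10 μM compound for 30 min. Aliquots heated for 3 min across 48°C-58°C were pooled, brought to 0.5% NP-40 at 4°C and cleared at 21,000xg for 90 min. The supernatant was quantified by TMTpro 16plex LC-MS/MS with channel sums equalised.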
As to BRD4 (UniProt O60885), the log2 fold change is 0.013.

For CAMKK1 isoform 2 (UniProt Q8N5S9), the log2 fold change was -0.069.

With ATG13 isoform 2 (UniProt O75143), the log2 fold change is 0.016.

Turning to ATAD1 (UniProt Q8NBU5), the log2 fold change was -0.051.

Take BSDC1 (UniProt Q9NW68): the log2 fold change is 0.016.

In the case of ATP5PF isoform 2 (UniProt P18859), the log2 fold change is -0.021.

For CAD (UniProt P27708), the log2 fold change was -0.011.

Turning to CHCHD2 (UniProt Q9Y6H1), the log2 fold change was -0.008.

CHCHD4 isoform 2 (UniProt Q8N4Q1): the log2 fold change was 0.022.

As for CCNC (UniProt P24863), the log2 fold change was 0.009.

CELF2 isoform 3 (UniProt O95319): the log2 fold change is -0.001.

Regarding CEP120 (UniProt Q8N960), the log2 fold change is 0.005.

With CCDC25 (UniProt Q86WR0), the log2 fold change was 0.011.

As for CELF1 isoform 4 (UniProt Q92879), the log2 fold change was -0.036.

Regarding BNIP1 (UniProt Q12981), the log2 fold change is -0.059.

With CHD5 (UniProt Q8TDI0), the log2 fold change was -0.056.

On to ATP2B4 (UniProt P23634), for which the log2 fold change is 0.053.

For CANX isoform 2 (UniProt P27824), the log2 fold change was 0.015.

With BCKDK (UniProt O14874), the log2 fold change is -0.008.

Turning to CCAR2 (UniProt Q8N163), the log2 fold change was -0.015.

Consider CDC40 (UniProt O60508), for which the log2 fold change was 0.

For the target CDK5RAP2 (UniProt Q96SN8), the log2 fold change was 0.023.

Take CD63 (UniProt P08962): the log2 fold change was 0.025.

As to ATR (UniProt Q13535), the log2 fold change is 0.032.

With CCDC47 (UniProt Q96A33), the log2 fold change was -0.03.

As for CCNA2 (UniProt P20248), the log2 fold change was 0.019.

Consider CHD4 isoform 2 (UniProt Q14839), for which the log2 fold change is -0.038.

On to CENPQ (UniProt Q7L2Z9), for which the log2 fold change is -0.027.

BLM (UniProt P54132): the log2 fold change was 0.018.

For ATP6V0A2 (UniProt Q9Y487), the log2 fold change is 0.026.

On to BTAF1 (UniProt O14981), for which the log2 fold change is 0.011.

With CDC42EP4 (UniProt Q9H3Q1), the log2 fold change was -0.029.

As to BMS1 (UniProt Q14692), the log2 fold change was -0.036.

Turning to CDK9 isoform 2 (UniProt P50750), the log2 fold change is -0.026.

Regarding C12orf45 (UniProt Q8N5I9), the log2 fold change was -0.014.

Take BCKDHB (UniProt P21953): the log2 fold change was 0.026.

As to CDC45 isoform 3 (UniProt O75419), the log2 fold change was -0.007.

Take BUD23 isoform 3 (UniProt O43709): the log2 fold change is 0.025.

For CARD9 (UniProt Q9H257), the log2 fold change was -0.009.
